Test results from PubChem BioAssay AID623946 (Vanderbilt Specialized Chemistry Center, 2012).
Activity calls are given as the source filed them.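 Rule for the calls: active = compounds whose rat M5 calcium response changes with dose, giving a fitted curve judged by the depositor; inactive = the rest, with no dose-dependent response.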

Molecular target: Muscarinic acetylcholine receptor M5 (Rattus norvegicus) (UniProt P08911)
Assay: rat M5 muscarinic receptor PAM counter-screen, SAR follow-up, selectivity assay for M4 PAM optimization project, CHO-K1 cells, calcium fluorescence, ACh EC20 (AID 623946)
Conditions: CHO-K1 rM5, calcium fluorescence, ACh EC20 potentiation; series mostly up to 30 µM

Chain of Muscarinic acetylcholine receptor M5 (Rattus norvegicus) (P08911 whole entry, looked up): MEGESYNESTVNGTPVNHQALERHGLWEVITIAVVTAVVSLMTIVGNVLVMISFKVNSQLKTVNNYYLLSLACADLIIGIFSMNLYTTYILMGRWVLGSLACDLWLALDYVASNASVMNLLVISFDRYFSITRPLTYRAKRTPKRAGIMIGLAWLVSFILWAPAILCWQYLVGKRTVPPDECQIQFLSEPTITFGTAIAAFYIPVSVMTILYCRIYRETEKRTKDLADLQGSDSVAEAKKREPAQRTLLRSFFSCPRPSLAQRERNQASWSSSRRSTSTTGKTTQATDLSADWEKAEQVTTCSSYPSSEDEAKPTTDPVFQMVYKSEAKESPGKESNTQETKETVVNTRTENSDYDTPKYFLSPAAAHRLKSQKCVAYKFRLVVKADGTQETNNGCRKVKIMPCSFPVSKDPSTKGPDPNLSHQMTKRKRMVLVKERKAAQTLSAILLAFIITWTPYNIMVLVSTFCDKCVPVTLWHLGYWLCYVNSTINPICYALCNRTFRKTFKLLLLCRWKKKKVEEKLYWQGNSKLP

Which outcome does the source give for `Cc1nc2sc(C(=O)NCCc3ccncc3)c(N)c2c(C)c1Cl` here?
Its outcome is “inactive”.

For `COc1ccc(C)c2sc(NC(=O)c3ccncc3)nc12`, which outcome is on record?
Its outcome is “inactive”.

With `Cc1nc2sc(C(=O)NCc3nccs3)c(N)c2c(C)c1Cl` as the compound, how does the outcome read?
Its outcome is “inactive”.

`Cc1nc2sc(C(=O)NCc3ccncn3)c(N)c2c(C)c1Cl` was tested. Which outcome did it give?
The outcome was “inactive”.

With `Cc1nc2sc(C(=O)NCc3ccc4c(c3)OCO4)c(N)c2c(C)c1Cl` as the compound, how does the outcome read?
Its outcome is “inactive”.

For `Cc1nc2sc(C(=O)NCc3cccc(F)c3F)c(N)c2c(C)c1Cl`, which outcome is on record?
Its outcome is “inactive”.

How did the outcome turn out when `Cc1nc2sc(C(=O)NC3CC3)c(N)c2c(C)c1Cl` was run?
The outcome was “inactive”.

Which outcome does the source give for `Cc1nc2sc(C(=O)NCc3ccccc3)c(N)c2c(C)c1Cl` here?
The outcome was “inactive”.

With `Cc1nc2sc(C(=O)NCc3cccnc3)c(N)c2c(C)c1Cl` as the compound, how does the outcome read?
Its outcome is “inactive”.

How did the outcome turn out when `Cc1nc2sc(C(=O)NCc3ccncc3)c(N)c2c(C)c1Cl` was run?
Its outcome is “inactive”.
